According to PubChem BioAssay (NCI):
Values joined by “and” are separate entries in the source; they are usually repeats but may differ in a detail not shown here. Equal values may be shown once. Compounds without any hit were thinned out: in the full panel of roughly 83,000, 20% have a hit.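 The test compound was applied at a single concentration to cells in 96-well plates for 48 hours, and percent growth was recorded.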 Active and inactive are the calls of the source. Rule for the calls: active = growth percent below 10; inactive = the rest.

Key:
Assay in all cases: NCI-60 one-dose screen, 48 h (100 = growth as untreated, 0 = no growth, -100 = all killed)
SK-MEL-2 melanoma = system: SK-MEL-2 melanoma
EKVX NSCLC = system: EKVX NSCLC
SN12C renal = system: SN12C renal
UO-31 renal = system: UO-31 renal
TK-10 renal = settings: 10 µM unless noted
ACHN renal = system: ACHN renal
CAKI-1 renal = system: CAKI-1 renal
A498 renal = settings: 10 µM unless noted
HL-60(TB) leukemia = system: HL-60(TB) leukemia
CCRF-CEM leukemia = system: CCRF-CEM leukemia

Measured: growth

O=C1C=C(N2CC2)c2ccccc2C1=O
active: HL-60(TB) leukemia; 10 µM unless noted 8.35% | CCRF-CEM leukemia; 10 µM unless noted -11.5%
inactive: SK-MEL-2 melanoma; 10 µM unless noted 90.7% | EKVX NSCLC; 10 µM unless noted 114% | SN12C renal; 10 µM unless noted 51.2% | UO-31 renal; 10 µM unless noted 53.9% | TK-10 renal 118% | ACHN renal; 10 µM unless noted 21% | CAKI-1 renal; 10 µM unless noted 32.3% | A498 renal 102%

CC(=O)OCC1OC([S-])C(OC(C)=O)C(OC(C)=O)C1OC(C)=O.[Au+].c1ccc(CN2[CH-]N(Cc3ccccc3)C(c3ccccc3)=C2c2ccccc2)cc1
inactive: CCRF-CEM leukemia; 10 µM 17.4%
active: SK-MEL-2 melanoma; 4.75 µM -22.7% | SK-MEL-2 melanoma; 10 µM -30.8% | EKVX NSCLC; 4.75 µM 8.29% | EKVX NSCLC; 10 µM -13.6% | SN12C renal; 4.75 µM -15.1% | SN12C renal; 10 µM -49% | ACHN renal; 4.75 µM -18.5% | ACHN renal; 10 µM -39.3% | HL-60(TB) leukemia; 10 µM unless noted -43.5% [4.75 µM] | CCRF-CEM leukemia; 4.75 µM -21%

COCC1OC2OC3C(COC)OC(OC4C(COC)OC(OC5C(COC)OC(OC6C(COC)OC(OC7C(COC)OC(OC8C(COC)OC(OC1C(O)C2O)C(O)C8O)C(O)C7O)C(O)C6O)C(O)C5O)C(O)C4O)C(O)C3O (stereo not drawn) (tested in a mixture with another compound)
inactive: SK-MEL-2 melanoma; 10 µM unless noted 65.7% | EKVX NSCLC; 10 µM unless noted 105% | SN12C renal; 10 µM unless noted 97.6% | UO-31 renal; 10 µM unless noted 97.3% | TK-10 renal 146% | ACHN renal; 10 µM unless noted 107% | CAKI-1 renal; 10 µM unless noted 102% | A498 renal 111% | HL-60(TB) leukemia; 10 µM unless noted 132%

O=C(O)CCCc1ccc(N(CCCl)CCCl)cc1
inactive: SK-MEL-2 melanoma; 10 µM 102% and 109% | SK-MEL-2 melanoma; 75 µM 100% | EKVX NSCLC; 10 µM 101% | EKVX NSCLC; 75 µM 82.2% | SN12C renal; 10 µM 82.9% and 86.8% | SN12C renal; 75 µM 41.2% | UO-31 renal; 10 µM 83.4% and 89.5% | UO-31 renal; 75 µM 28.8% | ACHN renal; 10 µM 72.4% and 38.8% | CAKI-1 renal; 10 µM 57.9% and 34.2% | HL-60(TB) leukemia; 10 µM 19.6% | CCRF-CEM leukemia; 10 µM 71.9% and 46.6%
active: ACHN renal; 75 µM -12.3% | CAKI-1 renal; 75 µM -12.5% | HL-60(TB) leukemia; 75 µM 3.35% | CCRF-CEM leukemia; 75 µM -7.66%

Nc1c(Cl)c(Cl)nc(C(=O)O)c1Cl
inactive: SK-MEL-2 melanoma; 10 µM unless noted 92.5% | EKVX NSCLC; 10 µM unless noted 86.5% | SN12C renal; 10 µM unless noted 93.6% | UO-31 renal; 10 µM unless noted 71.1% | TK-10 renal 99.2% | ACHN renal; 10 µM unless noted 88.2% | CAKI-1 renal; 10 µM unless noted 90.1% | A498 renal 138% | HL-60(TB) leukemia; 10 µM unless noted 62.8%

CCCCCCCCCCCCCCCC[N+](C)(C)C
active: SK-MEL-2 melanoma; 10 µM unless noted -67.6% and -2.51% | SN12C renal; 10 µM unless noted -87.8% | TK-10 renal -72.8% and -39.9% | HL-60(TB) leukemia; 10 µM unless noted -66.6% and -38.9% | CCRF-CEM leukemia; 10 µM unless noted -51.4% and 1.36%
-82.3% (active) and 62.9% (inactive): UO-31 renal; 10 µM unless noted
inactive: ACHN renal; 10 µM unless noted 19.4%
-58.7% (active) and 18.4% (inactive): CAKI-1 renal; 10 µM unless noted
-51.6% (active) and 29.3% (inactive): EKVX NSCLC; 10 µM unless noted
-58% (active) and 25.3% (inactive): A498 renal

COC12CC3(C)C(C4=CC(=O)OC4)CCC3(O)C3CCC4=CC(=O)CCC4(CO1)C32 (stereo not drawn)
inactive: SK-MEL-2 melanoma; 10 µM unless noted 24.9% | EKVX NSCLC; 10 µM unless noted 103% | SN12C renal; 10 µM unless noted 105% | UO-31 renal; 10 µM unless noted 80.7% | TK-10 renal 101% | ACHN renal; 10 µM unless noted 96.8% | CAKI-1 renal; 10 µM unless noted 105% | A498 renal 120% | HL-60(TB) leukemia; 10 µM unless noted 123% | CCRF-CEM leukemia; 10 µM unless noted 116%

Clc1ccc(COC(Cn2ccnc2)c2ccc(Cl)cc2Cl)c(Cl)c1 (stereo not drawn)
-0.421% (active) and 18.6% (inactive): HL-60(TB) leukemia; 10 µM unless noted
inactive: SK-MEL-2 melanoma; 10 µM unless noted 69.7% and 87% | EKVX NSCLC; 10 µM unless noted 48.6% and 59.2% | SN12C renal; 10 µM unless noted 53.6% and 73.9% | UO-31 renal; 10 µM unless noted 25.8% and 35.5% | TK-10 renal 62.1% and 73.5% | ACHN renal; 10 µM unless noted 53.8% and 72.4% | CAKI-1 renal; 10 µM unless noted 29.6% and 53.7% | A498 renal 46.1% | CCRF-CEM leukemia; 10 µM unless noted 51% and 53.5%

CC(C)COC(=O)Cc1ccccc1
inactive: SK-MEL-2 melanoma; 10 µM unless noted 113% | EKVX NSCLC; 10 µM unless noted 109% | SN12C renal; 10 µM unless noted 94.2% | UO-31 renal; 10 µM unless noted 102% | TK-10 renal 95.3% | ACHN renal; 10 µM unless noted 108% | CAKI-1 renal; 10 µM unless noted 101% | A498 renal 81.1% | HL-60(TB) leukemia; 10 µM unless noted 109%

CCN1C(=O)CC(=O)N(CC)C1=S
inactive: SK-MEL-2 melanoma; 10 µM unless noted 97% | EKVX NSCLC; 10 µM unless noted 108% | SN12C renal; 10 µM unless noted 99.3% | UO-31 renal; 10 µM unless noted 91.7% | TK-10 renal 105% | ACHN renal; 10 µM unless noted 101% | CAKI-1 renal; 10 µM unless noted 76.8% | A498 renal 94.6% | HL-60(TB) leukemia; 10 µM unless noted 68.7%
